Source: PubChem BioAssay (NCI)
The panel holds about 79,000 compounds, 15% with a hit somewhere; the sample as a whole holds those more often. A number with no mark means an inactive call. Calls of active or inactive are those of the source. Cut-off read from the data, not from the text of the source: active = growth inhibition above about 70%; inactive = the rest.

Assays:
[1] = NCI Yeast Anticancer Drug Screen. Data for the rad50 strain (AID 155);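 note: 0% = growth of vehicle-only cultures of the same strain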; settings: S. cerevisiae rad50 strain growth inhibition; at 50.0 µM; hits give high values
Summary of the method: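 Relative growth inhibition (compound vs vehicle) was measured in yeast with a defined repair-gene alteration.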

[2] = NCI Yeast Anticancer Drug Screen. Data for the mec2-1 strain (AID 157); settings: S. cerevisiae mec2-1 strain, at 50.0 µM, hits give high values
Summary of the method: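 Yeast mec2-1 mutant treated with compound. Readout: growth inhibition vs vehicle controls.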

[3] = NCI Yeast Anticancer Drug Screen. Data for the sgs1 mgt1 strain (AID 161);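 note: 0% = growth of cultures given vehicle only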; settings: S. cerevisiae sgs1 mgt1 strain, at 50.0 µM, hits give high values
Summary of the method: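 Genetically altered yeast, compound exposure, growth inhibition relative to vehicle.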

[4] = NCI Yeast Anticancer Drug Screen. Data for the cln2 rad14 strain (AID 165);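 note: 0% = growth equal to vehicle treated cultures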; settings: S. cerevisiae cln2 rad14 strain, at 50.0 µM, hits give high values
Summary of the method: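 cln2 rad14 yeast strain; compound exposure; growth inhibition read vs vehicle controls.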

[5] = NCI Yeast Anticancer Drug Screen. Data for the bub3 strain (AID 167); settings: S. cerevisiae bub3 mutant strain, at 50.0 µM, hits give high values
Summary of the method: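 Screening used yeast with an engineered genetic alteration affecting cell cycle control. Compound-exposed cultures were compared with vehicle cultures, and reduced growth was taken as inhibition.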

[6] = NCI Yeast Anticancer Drug Screen. Data for the mlh1 rad18 strain (AID 175); settings: S. cerevisiae mlh1 rad18 strain growth inhibition; at 50.0 µM; hits give high values
Summary of the method: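 Yeast w/ defined DNA-repair lesions; compound exposure; growth vs vehicle controls → % inhibition.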

Row | Structure (SMILES) | growth inhibition [1] | growth inhibition [2] | growth inhibition [3] | growth inhibition [4] | growth inhibition [5] | growth inhibition [6]
1 | CC1CCC2C(C)C3C(CC4C5CCC6CC(O)CCC6(C)C5CCC43C)N2C1 (stereo unspecified) | 17.1% | 23.4% | 17.5% | -29.1% | -18.4% | 15.7%
2 | CC(C)=C=CP(=O)(O)c1ccccc1 | -25.1% | -24.1% | -15.7% | 31.9% | -14.3% | 4.45%
3 | Cc1csc2sc3ccccc3[n+]12 | 5.75% | -6.85% | -0.5% | -5.8% | -11.9% | -34.1%
4 | C[N+]12CCC34C5=CC(=O)C(=O)C=C5[N+]5(C)C(=O)CC6OCC=C(C1)C(CC32)C6C45 (stereo unspecified) | -2% | -22.1% | 4.65% | 10.9% | 11.7% | 0.7%
5 | O=C1NN2CCCN=C2c2cnccc21 | -12.3% | 4.5% | 11.4% | -34.6% | 27.6% | -7.4%
6 | C[C@@]1(C(=O)c2ccccc2)N(c2ccccc2)[C@@]1(C)C(=O)c1ccccc1 | 8.9% | 8.3% | 4.35% | 21.8% | 16.1% | 32.4%
7 | COC12c3ccccc3-c3ccccc3C1[C@@H](C(=O)O)[C@H]2C(=O)O (stereo partly specified) | 11.2% | 1.6% | -11.6% | -14% | -24.4% | -10.3%
8 | O=NN(Cc1ccccc1)Cc1ccccc1 | 2.55% | 0.1% | 3.1% | 0.5% | 8.6% | 21.4%
9 | CC1CC(O)C(=O)C(O[C@@H]2C[C@@H]3CC[C@@H]4[C@H](CC[C@]5(C)C(C6=CC(=O)OC6)CC[C@]45O)[C@@]3(C=O)C[C@H]2O)O1 (stereo partly specified) | 7.95% | 8.5% | -8.1% | -2.6% | -12.8% | -42.9%
10 | CC1CN1C1=C(Br)C(=O)C(N2CC2C)=C(Br)C1=O (stereo unspecified) | 73.7% (active) | 23.1% | 84% (active) | -3.05% | 62% | 79.8% (active)
11 | N.N.N.N.N.NC(=O)c1nn[n-]n1.[Cl-].[Co+3] | -27.2% | -3% | -9.45% | 0% | -27.3% | -17.1%
12 | Cn1nnc(-c2nnn(C)n2)n1 | -19.1% | -12.5% | -8.65% | -14.8% | -15.9% | -19.6%
13 | CCC(C)(Cl)c1ccccc1 (stereo unspecified) | -11.7% | -21.6% | -13.6% | -0.4% | -21.4% | -14.1%
14 | CCNC1=C(N2CC2)C(=O)C(NCC)=C(N2CC2)C1=O | 30.5% | 15.7% | 29.4% | 8.1% | 13.3% | 18.7%
15 | O=C(O)C(Cl)Cl | -1.6% | -29.6% | 4.45% | -10.1% | -1.6% | 9.45%
16 | N#CCO | -3.7% | 11.3% | -9.1% | -5.4% | -3.4% | -5.65%
17 | CNCCc1ccccc1 | 26% | 6.05% | 14.3% | 14.6% | -33.8% | -3.05%
18 | CCOP(=O)(NCc1ccccc1)c1ccc(N)cc1 (stereo unspecified) | 6.05% | -6.45% | 7.65% | 1.95% | -0.5% | 7.15%
19 | CC(C)CCC1C(=O)N(C)C(=O)N(C)C1=O | -9% | -6.55% | 3.15% | -0.5% | 0.55% | 2.05%
20 | CCC[As](=O)(O)c1ccc(Cl)cc1 | 88.5% (active) | 99.5% (active) | 99.2% (active) | 73.5% (active) | 94.7% (active) | 99.2% (active)
21 | CN1C(=O)C[N+]([O-])=C(c2ccccc2)c2cc(Cl)ccc21 | 2.45% | 0.9% | -10.1% | 18.6% | -5.15% | -13.7%

Row | Structure (SMILES) | growth inhibition [1] | growth inhibition [2] | growth inhibition [3] | growth inhibition [4] | growth inhibition [5] | growth inhibition [6]
22 | CC(C)OP(=O)(OC(C)C)/C(C#N)=C/c1ccco1 | -23.9% | -51% | -23.6% | -32.2% | -20.1% | -31.9%
23 | ClCCN(CCCl)c1ccc(/C=N/N=C2c3ccccc3-c3ccccc32)cc1 | -21.6% | -7.05% | -6.2% | -2.95% | -18.9% | -4.5%
24 | Fc1cccc2cc3cccc[n+]3cc12 | 5.6% | 6.65% | 3.55% | -36.3% | 15.6% | -1.8%
25 | O=C(COc1ccccc1Cl)Nc1ccc[n+](Cc2ccc(S(=O)(=O)F)cc2)c1 | -20.9% | -21.2% | 2.9% | -42.2% | -3.15% | -0.7%
26 | O=C1C2CC(CN3CCCCC23)C2CCCCN12 (stereo unspecified) | -4.55% | -24.1% | 18.9% | 8.35% | -4.15% | -24.2%
27 | CN1CCN(C)C12C=c1ccccc1=CC21CC1 | 5.05% | -15.9% | -45.6% | -2.65% | -39.9% | -8.15%
28 | NC(Cc1c[nH]c2cc([N+](=O)[O-])ccc12)C(=O)O (stereo unspecified) | 13.8% | 2.15% | -33.9% | -7.45% | -43% | -0.25%
29 | CC(=O)OCC1OC(S[As](C)C)C(OC(C)=O)C(OC(C)=O)C1OC(C)=O (stereo unspecified) | -2.85% | 13.8% | -8.3% | 10.9% | 6.4% | 36.8%
30 | Cc1ncc(CNC(=O)N(CCCl)N=O)c(N)n1 | 0.45% | -6.8% | 6.3% | -10.2% | -4.2% | 32.1%
31 | C/C=C1/C[C@@H](C)[C@@](C)(O)C(=O)OCC2=CC[N+]3([O-])CC[C@@H](OC1=O)[C@@H]23 (stereo partly specified) | -0.9% | -17.4% | -3.4% | 10.7% | -15.9% | -53.6%
32 | CN(C)C(=O)C(CC[N+](C)(C)C)(c1ccccc1)c1ccccc1 | 8.65% | 5.5% | 5.55% | 24.7% | -3.9% | -10.1%
33 | CN(C)P1(=O)OCC(C(C)(C)C)CN1c1ccccc1 (stereo unspecified) | -6.6% | 2.95% | -2.8% | -22.2% | -12.9% | -14.3%
34 | CCN(CC)CCn1c(=O)c2ccccc2n(CCN(CC)CC)c1=O | 19.6% | 13.1% | 22.5% | 20.8% | 12.7% | 10.4%
35 | CO/C(=N/N1CC1C(F)(F)F)c1ccncc1 (stereo unspecified) | -34.8% | 19.2% | -51.9% | 11.8% | 1.65% | 8%
36 | Cc1cc(N)ccc1N | 7.15% | 11.2% | 14.2% | 4.25% | -6% | -2.9%
37 | O=C(Cc1ccc2c(c1)OCO2)c1cn(C(=O)Cc2ccc3c(c2)OCO3)c2ccccc12 | 18.7% | 5.9% | 5.4% | 14.8% | 0.35% | 26.4%
38 | Cc1cc(N(CCCl)CCCl)ccc1C1N(Cc2ccc(N(CCCl)CCCl)cc2)CCCN1Cc1ccc(N(CCCl)CCCl)cc1 | 0.8% | 7.8% | -6.2% | -5.1% | -1.35% | 25%
39 | C=CCc1cc(OC)c2c(c1OC)OCO2 | 6.3% | 8.95% | -0.7% | 2.05% | -1.9% | 7.05%
40 | NNc1nncn1N | -5.25% | -10.9% | -23.4% | 51.3% | -17.5% | -6.25%
41 | C#C[C@]1(O)CC[C@H]2[C@@H]3CCC4=C/C(=N/OC(=O)c5cccc6c(=O)c7ccccc7[nH]c56)CC[C@@H]4[C@H]3CC[C@@]21C | 1.6% | -4.5% | 11.3% | 9.7% | -24.9% | -3.55%
